Source: PubChem BioAssay (NCI)
This is part of a sample that, as a whole, favours compounds with a hit. Of some 83,000 tested, about 20% had one in any assay.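 The endpoint reported here, percent growth, reads 100 for growth as untreated, 0 for no net growth and -100 for all cells dead.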

Key:
Test in all cases: NCI-60 one-dose screen, 48 h (100 = growth as untreated, 0 = no growth, -100 = all killed)
Conditions in all cases: 10 µM unless noted; active = growth percent below 10; inactive = the rest
[1] = test system: SR leukemia
[2] = test system: RPMI-8226 leukemia
[3] = test system: OVCAR-8 ovarian
[4] = test system: OVCAR-5 ovarian
[5] = test system: OVCAR-4 ovarian
[6] = test system: SK-OV-3 ovarian
[7] = test system: IGROV1 ovarian
[8] = test system: OVCAR-3 ovarian
[9] = test system: HS 578T breast
[10] = test system: NCI/ADR-RES ovarian
[11] = test system: T-47D breast
[12] = test system: BT-549 breast
[13] = test system: MDA-MB-435 melanoma
[14] = test system: SW-620 colon
[15] = test system: MCF7 breast
[16] = test system: HCT-116 colon
[17] = test system: HCC-2998 colon
[18] = test system: KM12 colon

Measured: growth

O=C(O)/C=C/c1cn(-c2ccccc2)nc1-c1ccc(F)cc1
inactive: [1] 104% | [2] 97.4% | [3] 87.4% | [4] 88.8% | [5] 99.1% | [6] 87.8% | [7] 91.6% | [8] 96% | [9] 83.4% | [10] 90.4% | [11] 93.9% | [12] 90.7% | [13] 105% | [14] 89.8% | [15] 84% | [16] 82.5% | [17] 103% | [18] 90.4%

CC(C)=CC(=O)C1C(=O)c2ccccc2C1=O
inactive: [1] 91.3% | [2] 103% | [3] 97.8% | [4] 97.3% | [5] 102% | [6] 90.4% | [7] 70.5% | [8] 95.7% | [9] 102% | [10] 108% | [11] 97.3% | [12] 108% | [13] 98.9% | [14] 102% | [15] 93.4% | [16] 103% | [17] 111% | [18] 103%

O=C1CC2C=CCN2C=C1NC(=O)c1ccccc1 (stereo not given)
inactive: [1] 88.7% | [2] 112% | [3] 114% | [4] 97.4% | [5] 109% | [6] 113% | [7] 106% | [8] 105% | [9] 115% | [10] 103% | [11] 99.8% | [12] 103% | [13] 105% | [14] 109% | [15] 101% | [16] 93.6% | [18] 101%

O=c1c(/C=C/c2c(O)ccc3ccccc23)nnc2sc(-c3cccc([N+](=O)[O-])c3)nn12
inactive: [1] 28.3% | [2] 57.3% | [3] 22.4% | [4] 82.1% | [5] 25.5% | [6] 46% | [7] 43.1% | [8] 15.2% | [9] 68.3% | [10] 29.4% | [11] 33.6% | [12] 65.1% | [13] 47.5% | [14] 32.5% | [15] 27.4% | [16] 10.5% | [18] 37.2%
